Screening results deposited in PubChem by The Scripps Research Institute Molecular Screening Center.
In the library only some 1.1% were active in any assay of this set; here they are far more common.
NR2F2 inh: blocks human COUP-TFII nuclear receptor; inhibition, % at 8.6 µM; AID 686940; HEK293T NGFI-A luciferase reporter, luminescence; 0.7% of 370,000 active; P24468;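 active = inhibition above a per-plate cutoff, mean inhibition of test wells between control levels plus 3 SD, cut at about 38% in these data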;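 also: cells cotransfected with COUP-TFII expression vector driving the NGFI-A reporter; 0% = median of COUP-TF2 test wells and 100% = reporter-only cells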
SRC2 inh: inhibits human steroid receptor coactivator 2; Q15596; HEK293 GAL4-SRC2 luciferase reporter, luminescence; inhibition, % at 9 µM; 0.17% of 370,000 active;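 active = inhibition above the mean inhibition of all tested compounds plus 3 SD, set per campaign, cut at about 52% in these data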;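 also: 0% = DMSO treated cells and 100% = cells given Gossypol at 36 µM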
NR5A2 inv ag: inverse agonists of human LRH-1 (NR5A2). HEK293T StAR-luciferase reporter, LRH-1 transfected, 24 h. inhibition, % at 3.6 µM. 0.13% of 360,000 active. AID 602396;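 active = inhibition above the mean inhibition of all tested compounds plus 3 SD, cut at about 73% in these data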;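 also: 0% = DMSO wells and 100% = reporter-only cells lacking LRH-1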
Target sequence (O00482 whole entry, looked up): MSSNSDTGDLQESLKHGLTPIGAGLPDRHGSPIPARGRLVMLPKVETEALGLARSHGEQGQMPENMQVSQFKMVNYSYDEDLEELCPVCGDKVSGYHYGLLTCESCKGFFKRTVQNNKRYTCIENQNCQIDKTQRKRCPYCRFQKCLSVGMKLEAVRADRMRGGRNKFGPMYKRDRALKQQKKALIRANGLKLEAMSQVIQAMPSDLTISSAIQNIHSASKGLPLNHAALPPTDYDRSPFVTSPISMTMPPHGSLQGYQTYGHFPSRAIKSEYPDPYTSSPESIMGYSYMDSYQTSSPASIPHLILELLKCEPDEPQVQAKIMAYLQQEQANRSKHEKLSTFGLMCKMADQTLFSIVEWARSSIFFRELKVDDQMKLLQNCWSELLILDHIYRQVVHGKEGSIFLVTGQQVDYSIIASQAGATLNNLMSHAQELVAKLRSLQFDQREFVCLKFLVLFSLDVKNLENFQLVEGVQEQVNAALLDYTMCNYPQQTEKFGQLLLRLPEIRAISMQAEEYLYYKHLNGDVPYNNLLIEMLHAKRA
SRC3 inh: human NCOA3 inhibition; 0.17% of 360,000 active; AID 588352; inhibition, % at 3.6 µM; HEK293 GAL4-SRC3 luciferase reporter, luminescence;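 active = inhibition above a per-campaign cutoff, the mean of all compounds plus 3 SD, cut at about 60% in these data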;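 also: 0% = DMSO-treated cells and 100% = gossypol-treated cells at 36 µM; higher means less SRC3-driven luciferase light from the GAL4 reporter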
GalR3 antagonist: human GalR3 antagonism; HEK293 GalR3-CNG cAMP membrane potential fluorescence; galR3 body fused to GalR1 C-terminus; O60755; 0.44% of 360,000 active; AID 651719; inhibition, % at 3 µM;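 active = inhibition above the screen-wide average plus 3 SD, cut at about 13% in these data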;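 also: forskolin and galanin both at EC90 stimulate the cells; cAMP rise reported by CNG channel membrane potential dye signal; 0% = forskolin plus galanin with DMSO and 100% = forskolin alone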
NCOA1 inh: human NCOA1 inhibition. HEK293 GAL4-SRC1 luciferase reporter, luminescence. inhibition, % at 3.6 µM. 0.12% of 360,000 active. AID 588354;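 active = inhibition above the campaign mean plus 3 SD, with each screening campaign given its own cutoff, cut at about 60% in these data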;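 also: 0% = DMSO treated cells and 100% = gossypol at 36 µM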
Active calls of the source: *; i = inactive; nt = no result shown.

SMILES	NR2F2 inh	SRC2 inh	NR5A2 inv ag	SRC3 inh	GalR3 antagonist	NCOA1 inh
COC(=O)c1c(NC(=O)CN2CCC3(O)CCCCC3C2c2ccc(F)cc2)sc(C)c1C (stereo not drawn)	5	11	4	5	2	-9
CCN(CC)S(=O)(=O)c1cc(NC(=O)Cc2n[nH]c(=O)c3ccccc23)ccc1C	21	5	11	17	-2	5
CCCCCCCCCn1c2c(c(=N)c3c1CCC3)CCCC2	nt	nt	89*	81*	nt	50
CCO/N=C(/c1nonc1N)N1CCN(c2ccc([N+](=O)[O-])cc2)CC1	17	10	24	0	-7	-26
CCCCCCCCCCCCCCCC[n+]1ccc(/C=N/O)cc1	38*	-17	-2	17	1	-8
Nc1ncnc(N2CCc3ccccc32)c1[N+](=O)[O-]	35	44	33	65*	0	73*
COC(=O)c1cc(C(=O)NNC(=O)c2ccc3c(c2)OCO3)cc([N+](=O)[O-])c1	0	-27	5	5	-5	4
Cc1ccc(S(=O)(=O)N2CCC(=O)N(C(COCc3ccc(C(F)(F)F)cc3)Cc3ccccc3)CC2)cc1 (stereo not drawn)	1	5	3	0	-9	3
Cc1cc(Cl)c(S(=O)(=O)N2CC(C)OC(C)C2)cc1OCC(N)=O (stereo not drawn)	-2	11	10	10	-5	-14
CN(C)CCNC(=O)c1cccc2nc3c(ccc4ccccc43)nc12	-40	-80	33	32	-6	66*
COc1cccc(CNC(=O)CCNC(=O)c2ccco2)c1	-5	16	12	15	-1	1
O=C(C1=NN[C@@H]2C(=O)N(c3cccc(C(F)(F)F)c3)C(=O)[C@H]12)c1ccc2ccccc2n1	25	59*	2	4	-6	-4
CC1=CC(C)(C)Nc2ccc(OC(=O)c3ccco3)cc21	13	55*	21	-2	-2	10
COc1cccc2[nH]c(=O)c(-c3ccccc3)cc12	-31	-44	-98	83*	-9	-61
O=C1C=CC(=O)C(CNc2ccc(C(=O)OCc3ccccc3)cc2)=C1	12	67*	-42	-15	-3	-75
N=c1c2c(-c3ccccc3)c(-c3ccccc3)n(Cc3ccco3)c2ncn1CCCn1ccnc1	25	-34	35	68*	-9	56
CCN1CCN(C(C)CCc2ccccc2)CC1 (stereo not drawn)	3	-8	5	-7	-3	4
OC1(c2cccc(C(F)(F)F)c2)CCN(c2ncnc3c2[nH]c2ccc(F)cc23)CC1	47*	15	17	9	-4	14
COc1ccc(CCN(Cc2cccs2)S(=O)(=O)c2ccc(S(=O)(=O)N3CCCCCC3)cc2)cc1OC	0	1	-2	5	0	-6
O=C(N/N=C/c1cc(Cl)ccc1O)c1ccc(Br)cc1	-14	8	8	66*	0	28
CC(C)(C)C(=O)/C(=C/c1ccncc1)n1cncn1	26	72*	52	63*	6	54
Cc1ccc(C)c(NC(=O)CCC(=O)N/N=C/c2ccc[nH]2)c1	-7	-8	15	-24	-6	11
Cc1oc2c(c1C(=O)c1ccccc1)C(=O)C(=O)c1ccccc1-2	-31	63*	16	-39	-5	-16
O=C(CSc1ncccn1)NC(=O)NC1CCCC1	-4	0	-1	-22	-7	-32
COc1cccc2[nH]c3c(N4CCCCC4)ncnc3c12	-33	-29	-1	-26	96*	-17
SMILES	NR2F2 inh	SRC2 inh	NR5A2 inv ag	SRC3 inh	GalR3 antagonist	NCOA1 inh
O=C(CC(Nc1ccc(Cl)cc1Cl)C(=O)O)c1ccccc1 (stereo not drawn)	20	52	30	64*	-5	63*
O=C(CN1C(=O)c2ccccc2C1=O)OCc1nc2ccsc2c(=O)[nH]1	3	18	-6	23	-1	-42
CCC1(O)C(=O)OCc2c1cc1n(c2=O)Cc2cc3cc(O)ccc3nc2-1 (stereo not drawn)	35	34	92*	78*	-4	51
O=C(Nc1ccc(Cl)c(S(=O)(=O)N2CCOCC2)c1)c1ccc(OCC2CCCO2)cc1 (stereo not drawn)	nt	nt	66	73*	nt	38
Cc1ccc(/C=C2\SC(=S)N(CCCC(=O)Nc3ccccc3C(=O)O)C2=O)cc1	15	66*	5	18	2	23
CCOc1ccc(-n2c(-c3ccc(Br)cc3)c[n+]3c2CCCCC3)cc1	25	16	54	42	18*	11
O=C(CNC(=O)c1ccncc1)N/N=C/c1ccccn1	-5	4	6	12	0	-7
O=C(CN1CCN(Cc2ccc(Cl)cc2)C1=O)NCCCN1CCOCC1	3	-5	14	31	1	35
Cc1cccc(NC(=O)CNC(=O)[C@H]2O[C@@H](n3cnc4c(N)ncnc43)[C@H](O)[C@@H]2O)c1C	0	-1	-5	3	-5	-30
Cc1nnc(-c2ccccc2)c(=O)n1/N=C/c1c(O)ccc2ccccc12	2	46	20	74*	-1	55
Oc1ccc(C2C=C(c3ccc(F)cc3)Nc3ncnn32)cc1 (stereo not drawn)	0	20	0	11	2	66*
Cc1nnc(SC(=O)N2c3ccccc3Sc3ccccc32)s1	-6	60*	31	65*	1	17
CCOC(=O)c1ccc(NC(=O)C(C)NS(=O)(=O)c2ccc(OC)cc2)cc1 (stereo not drawn)	-2	-12	5	10	-3	2
Cc1c(C)c2cccnc2c2ncccc12	nt	nt	87*	54	nt	42
O=C1[C@@H](CCc2ccccc2)[C@@H]2c3cc4ccccc4cc3C=NN2[C@@H]2c3cc4ccccc4cc3C=NN12	10	-25	nt	nt	nt	nt
CN(C)S(=O)(=O)c1cccc(C(=O)OCC(=O)Nc2sccc2C(N)=O)c1	21	-35	27	9	-5	-6
O=S(=O)(c1ccccc1Cl)N1CCCC1c1nc(-c2cccc(Cl)c2)no1 (stereo not drawn)	-1	7	-13	-7	0	-26
O=C(NC1CCc2ccccc21)c1cc(-c2ccc(Cl)cc2)nc2ccccc12 (stereo not drawn)	-17	-16	nt	nt	nt	nt
CN(C)CCN1C(=O)c2cccc3cc([N+](=O)[O-])cc(c23)C1=O	-92	i	82*	-30	-7	31
O=C(Nc1cccc(S(=O)(=O)N2CCCCC2)c1)c1ccc(OCC2CCCO2)cc1 (stereo not drawn)	20	-21	-5	20	-6	1
CC1=C(C(=O)OCc2ccc3c(c2)OCO3)C(c2ccc(O)c([N+](=O)[O-])c2)NC(=O)N1 (stereo not drawn)	23	56*	-1	58	1	52
Cc1ccc(S(=O)(=O)NC2CCCC2)cc1C	5	7	0	5	-1	-10
COc1ccccc1CCNC(=O)C(C)n1nc(C)c2c(C)n(-c3ccccc3)nc2c1=O (stereo not drawn)	2	-12	17	1	-11	-10
CC1=C(C(=O)OCc2ccc3c(c2)OCO3)C(c2ccccc2)NC(=O)N1 (stereo not drawn)	30	54*	47	70*	-1	71*
